Methyltransferases = Primary Screen for Target Class Profiling of Small Molecule Inhibitors of Methyltransferases; purified enzyme, MTase-Glo SAH luminescence; stronger effect = lower value; calls only at 40 µM; 3.9% of 25,000 active; AID 1745853, 2022; call rule not given here
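Each enzyme was assayed with SAM and its substrate. SAH formation detected by MTase-Glo luminescence; single-point 40 uM screen[…].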
Each line names hits and unclear results; the compound was inactive in the other large screens; ! = a repeat was not active. Only a selection was taken, and hits are over-represented in it overall.

Cc1sc2ccn(CC(C)C)c(=O)c2c1C(=O)N1CCCCC1	none
CC(C)Cn1c(=O)c2ccc(C(=O)NC(C)C)cc2n2c(SCC(=O)Nc3ccc(F)cc3)nnc12	none
CCOc1cc(CNC(=O)c2ncn3c2C(=O)N(CC)C(C)(C(=O)NC2CCCC2)C3)ccc1OC (configuration not stated)	none
COc1ccc(CCN2C(=O)c3cc4sccc4n3CC2(C)C(=O)NC2CCCC2)cc1OC (configuration not stated)	none
Cc1cccc(-c2nnc3n(CCc4ccccc4)c(=O)c4ccccc4n23)c1	Methyltransferases active
CC1=C2C3OC(=O)C(C)C3(O)CCC2(C)CCC1=O (configuration not stated)	none
CC(=O)N1CCN(C(=O)Cc2ccc(Nc3ncc(F)c(Nc4ccc(C(=O)Nc5ccccc5Cl)cc4)n3)cc2)CC1	none
O=C(c1ccc(Nc2nccc(-c3cc4ccccc4s3)n2)cc1)N1CCC(N2CCCC2)CC1	Methyltransferases active
OC[C@H]1O[C@@H](OC[C@H]2O[C@@H](OC/C=C/c3ccccc3)[C@H](O)[C@@H](O)[C@@H]2O)[C@@H](O)[C@@H]1O	none
O=C(Cn1nc2n(Cc3ccc(F)cc3)c(=O)c3ccccc3n2c1=O)Nc1ccccc1F	none
Nc1ncnc2c1ncn2[C@H]1O[C@@H](C(=O)N2CCN(CC(=O)Nc3cccc4c3CNC4=O)CC2)[C@H](O)[C@@H]1O	Methyltransferases active
CC(C)(C)c1cc2n(n1)CC(C)(C(=O)NCc1ccccc1)N(c1ccc(F)cc1)C2=O (configuration not stated)	none
CC(NC(=O)Cn1ccc2cc(S(=O)(=O)N3CCCCC3)ccc21)c1ccccc1 (configuration not stated)	none
Cc1ccc2c(c1)C=Cc1cc(C)ccc1C2c1cn(Cc2ccc(C(=O)Nc3nn[nH]n3)o2)c(=O)[nH]c1=S	Methyltransferases active
O=C(Cn1c(=O)oc2cc(S(=O)(=O)N3CCCC3)ccc21)NCC1COc2ccccc2O1 (configuration not stated)	none
O=C(Cn1nc2n(Cc3ccc(F)cc3)c(=O)c3ccccc3n2c1=O)Nc1ccc(F)cc1F	none
O=C(NCc1ccccc1)c1ccc2c(=O)nc3c(-c4ccc(F)cc4)n[nH]n3c2c1	none
COc1cccc(CN2C(=O)c3cc4ccccc4n3CC2(C)C(=O)NCCC(C)C)c1OC (configuration not stated)	none
CC(CCc1ccccc1)N1C(=O)c2cc3sccc3n2CC1(C)C(=O)NC1CCCCC1 (configuration not stated)	none
C=CCn1c(=O)c2cnc(Nc3ccc(N4CCN(C)CC4)cc3)nc2n1-c1cccc(C(C)(C)O)n1	Methyltransferases active
CN(C)c1nc(NC2CCC(NC(=O)c3ccc(F)c(F)c3)CC2)nc2ccccc12 (configuration not stated)	Methyltransferases active
C=C1C(=O)O[C@H]2[C@H]1[C@@H](OC(=O)/C(C)=C\C)C[C@]1(C)O[C@@H]1[C@H]1O[C@H]1C(=C)[C@H]2O	none
COc1cccc(N2C(=O)CSc3c(c4ccccc4n3C)C2C(=O)NCCCOC(C)C)c1 (configuration not stated)	none
O=C(c1ccccc1)c1c(O)cc(O)cc1O[C@@H]1O[C@H](CO)[C@@H](O)[C@H](O)[C@H]1O	Methyltransferases active
Cc1sc2ncn(CC(=O)NCc3ccc4c(c3)OCO4)c(=O)c2c1S(=O)(=O)N1CCC(C)CC1	none
CCOc1ccc(CCN2C(=O)c3ccc(-c4ccco4)n3CC2(C)C(=O)NC2CCCC2)cc1 (configuration not stated)	none
Oc1ccc2ccccc2c1SSc1c(O)ccc2ccccc12	Methyltransferases active
O=C(NCc1ccccn1)c1ccc2c(=O)nc3c(-c4ccc(F)cc4)n[nH]n3c2c1	none
C=C(C(=O)O)C1CC2=C(C)CCCC2(C)C[C@@H]1O (some centres not stated)	none
Cc1ccc(Cl)cc1Nc1nn2c(=O)c3ccc(C(=O)NC4CCC(C)CC4)cc3nc2s1 (configuration not stated)	none
CCC1CN(S(=O)(=O)c2ccc3[nH]c4c(c3c2)CCCC4)c2cc(C)ccc2O1 (configuration not stated)	none
N[C@@H](Cc1cc(I)c(Oc2ccc(O)c(I)c2)c(I)c1)C(=O)O	Methyltransferases active!
Oc1cccc(Nc2ccnc3[nH]c4ccccc4c23)c1	Methyltransferases active
O=c1c2ccccc2n2c(-c3cccc(Cl)c3)nnc2n1CCc1ccccc1	none
COC(=O)c1ccc(=O)c2nc3/c(=C/O)c(O)cc(=O)c3[nH]c12	Methyltransferases active
CCOCCCNc1nc2c(S(=O)(=O)c3ccccc3)nnn2c2ccccc12	none
Cn1ncc2c(C(=O)NC3CCCCCC3)cc(C(C)(C)C)nc21	none
CC1OC(OC2C(OC(=O)[C@]34CCC(C)(C)C[C@H]3C3=CCC5[C@@]6(C)CC[C@H](OC7OC(C(=O)O)C(O)C(O)C7O)C(C)(C)C6CC[C@@]5(C)[C@]3(C)CC4O)OC(CO)C2O)C(O)C(O)C1OC1OCC(O)C(O)C1O (some centres not stated)	Methyltransferases active
Cc1cccc(NC(=O)CSc2nnc3[nH]c(=O)c(C(C)(C)C)nn23)c1	none
O=C(c1ccncc1)N1CCC(Nc2cccnc2)C1 (configuration not stated)	none
CCCn1c(=O)c2ccccc2n2c(=O)n(CC(=O)NC3CCCCC3)nc12	none
CCOC(=O)c1cc2n(n1)CC(C)(C(=O)NC1CCCC1)N(c1cccc(OC)c1)C2=O (configuration not stated)	none
O=[S+]1([O-])NC2(CCN(Cc3ccccc3C(F)(F)F)C2)CNc2ccccc21 (configuration not stated)	none
COC(=O)c1cc2n(n1)CC(C)(C(=O)NC1CCCCC1)N(Cc1ccc(OC(C)C)cc1)C2=O (configuration not stated)	none
O=C(CCc1nnc2n(Cc3ccc(F)cc3)c(=O)c3ccccc3n12)N1CCC(N2CCCCC2)CC1	Methyltransferases active
COC(=O)c1cc2n(n1)CC(C)(C(=O)NC1CCCCC1)N(Cc1ccccc1OC)C2=O (configuration not stated)	none
O=C(NCc1ccc2c(c1)OCO2)c1ccc2c(=O)[nH]c3c(C(=O)NCC4CCCO4)sc(=S)n3c2c1 (configuration not stated)	none
COCCCN1C(=O)c2cc(-c3ccc(OC)cc3)nn2CC1(C)C(=O)NCc1ccccc1 (configuration not stated)	none
COc1ccccc1NC(=O)CSc1nnc2n(CCc3ccccc3)c(=O)c3ccccc3n12	none
CCOc1ccc(N(C(=O)C2CCCCC2)S(=O)(=O)c2ccc3c(c2)n(C)c(=O)n3C)cc1	none
COc1cccc(NC(=O)CSc2nnc3n(C)c(=O)c4ccc(C(=O)NC5CCCC5)cc4n23)c1	none
Cc1ccc(CN2CCC(CNc3cc(C4CC(O)C4)ncn3)CC2)o1 (configuration not stated)	none
COc1ccc(NC(=O)CCc2nnc3n(Cc4ccc(Cl)cc4)c(=O)c4ccccc4n23)cc1	none
CC(CCc1ccccc1)N1C(=O)c2cc3sccc3n2CC1(C)C(=O)NC1CCCCCC1 (configuration not stated)	none
OC[C@H]1O[C@@H](OCCc2ccccc2)[C@H](O[C@@H]2OC[C@@H](O)[C@H](O)[C@H]2O)[C@@H](O)[C@@H]1O	Methyltransferases active
O=C(/C=C/c1ccc(O)cc1)N[C@@H](Cc1ccc(O)cc1)C(=O)O	none
CC(C)CCNC(=O)C1(C)Cn2c(ccc2-c2ccco2)C(=O)N1CCc1ccccc1 (configuration not stated)	none
CCCC1c2ccc(C)n2CCN1C(=O)Nc1cc(Cl)ccc1OC (configuration not stated)	none
CC(C)NC(=O)c1ccc2c(=O)n(C(C)C)c3n[nH]c(=O)n3c2c1	none

Bioassay records from PubChem BioAssay.
